High-throughput results as filed in PubChem BioAssay.
Sampled rows, rich in hits. Any-hit rate of the full collection: about 1.4%.
Mtb MenB inh: M. tuberculosis MenB inhibitors, primary screen, biochemical, absorbance. 1,4-dihydroxy-2-naphthoyl-CoA synthase (Mycobacterium tuberculosis (strain ATCC 25618 / …. MenB enzyme assay, absorbance read-out. inhibition, % (test concentration not listed). actives 0.43% (n = 100,000). AID 540299, 2011; in the data active = inhibition above about 21%, passing the limit was not always enough
Target sequence (P9WNP5 whole entry, looked up): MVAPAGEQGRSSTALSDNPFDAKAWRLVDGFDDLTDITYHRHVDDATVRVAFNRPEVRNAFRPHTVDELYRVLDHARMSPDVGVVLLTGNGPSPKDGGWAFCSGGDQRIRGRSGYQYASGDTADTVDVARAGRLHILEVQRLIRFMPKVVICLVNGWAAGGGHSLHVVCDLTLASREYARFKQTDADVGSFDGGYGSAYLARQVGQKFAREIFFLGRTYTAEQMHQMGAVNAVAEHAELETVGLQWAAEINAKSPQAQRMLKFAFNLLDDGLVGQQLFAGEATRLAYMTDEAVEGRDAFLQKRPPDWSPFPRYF
Polio RdRp inh: poliovirus RdRp elongation inhibitors, primary screen, biochemical, fluorescence polarization, total intensity | AID 588519, 2011 | actives 0.66% (n = 150,000) | Genome polyprotein (Poliovirus type 1 (strain Mahoney)), P03300 | poliovirus polymerase elongation; stronger effect = lower value | % elongation, % (compound at 16.7 µg/mL); in the data active = % elongation below about 90%
Mtb MbtI inh: MbtI salicylate synthase inhibitors, primary screen, biochemical, fluorescence intensity; P9WFX0; purified MbtI enzyme, fluorescence intensity read-out; inhibition, % (concentration not given with the values); actives 0.89% (n = 100,000); in the data active = inhibition mostly above about 56%, no sharp cut-off; inactive = mostly below about 77%
Starred values were filed as active, the others as inactive; i = inactive; · = no result given; ! = not confirmed by another sample.

SMILES	Mtb MenB inh	Polio RdRp inh	Mtb MbtI inh
O=C(Nc1ccc(N2C(=O)Nc3ccccc3N2O)cc1)c1ccco1	16.2	100.0	12.8
S=C(NCCN1CCOCC1)NN(Cc1ccccc1)c1ccccc1	-8.1	99.0	6.8
CC1CCN(CCCNC(=O)c2cc3c(=O)n(C)c4ccccc4c3s2)CC1	11.4	103.0	44.6
Nc1ccc2c(c1)CCC2=O	-17.1	103.0	73.9
CCOC(=O)C1CCN(C(=O)C(CC)c2ccccc2)CC1 (stereo not given)	·	·	-5.9
CC(=O)C1=C(c2ccc(Cl)c(Cl)c2)N(C(C)=O)n2cnnc2S1	·	86.0*	·
O=C(NC1CCc2ccccc21)c1cn(-c2ccc(F)cc2)nn1 (stereo not given)	0.6	103.0	-11.8
Cc1[nH]n(-c2ccccc2)c(=O)c1N=O	-49.0	102.0	17.6
NC(=S)Nc1ccc(C(=O)O)cc1	-79.2	81.0*	92.2
Cc1ccccc1N1CC(c2nnc(NC(=O)c3ccco3)s2)CC1=O (stereo not given)	·	82.0*	·
O=S(=O)(c1ccc(=S)[nH]c1)N1CCCCCC1	-7.7	106.0	94.8*
Cc1ccc(-c2noc(-c3ccc(NC4CCCC4)c([N+](=O)[O-])c3)n2)cc1	·	105.0	·
COc1ccc2[nH]c(=O)c(CN(CCO)S(=O)(=O)c3ccc(Cl)c(C(F)(F)F)c3)cc2c1	32.5*	100.0	23.4
O=C(O)CCC(=O)N1CC(=O)Nc2ccccc21	-7.7	96.0	·
CN1CN=C2SC3(COC(c4ccc(N(C)C)cc4)OC3)C(=O)N2C1 (stereo not given)	-19.6	105.0	-12.2
CCN(CC)C(=S)C(=O)Nc1cc(C(F)(F)F)cc(C(F)(F)F)c1	-26.4	86.0*	·
O=C(Cc1ccc(Cl)cc1)NCc1ccc2[nH]c3c(c2c1)CCCC3	-4.0	100.0	-9.1
CC(Sc1nnc(-c2cccs2)n1-c1ccccc1)C(=O)NC1(C#N)CCCCC1 (stereo not given)	5.7	106.0	-80.1
O=C(/C=C/c1ccco1)/C=C/c1ccco1	-44.4	80.0*	26.2
CC(C)(C)CC(C)(C)NS(=O)(=O)c1ccc(F)cc1	-6.6	102.0	-7.3
Nn1c(Cc2ccccc2)n[nH]c1=S	-63.9	99.0	98.9*
Cc1cc(C)c2[nH]c(O)c(N=NC(=S)NCC3CCCO3)c2c1 (stereo not given)	-20.3	97.0	-13.9
N#Cc1ccc(COC(=O)C2CCCN2C2=NS(=O)(=O)c3ccccc32)cc1 (stereo not given)	2.2	99.0	1.2
S=c1nc(-c2cccs2)[nH][nH]1	-57.6	69.0*	122.8
O=C(COCc1nc2ccccc2s1)Nc1ccc(-c2nnc3n2CCCCC3)cc1	-22.6	89.0*	-0.9
SMILES	Mtb MenB inh	Polio RdRp inh	Mtb MbtI inh
CC(C)[N+]1(C)C2CCC1CC(OC(=O)C(CO)c1ccccc1)C2 (stereo not given)	-1.4	99.0	-9.6
COCCOc1ccc(C(F)(F)F)cc1Nc1nc2ccccc2o1	-53.2	87.0*	18.2
CC(=O)c1cccc(NC(=O)c2oc3c(c2C)-c2nn(Cc4ccc(Cl)cc4)cc2CC3)c1	·	93.0	·
COc1cccc(C2=C(C(C)=O)Sc3nnc(C4CCCCC4)n3N2C(C)=O)c1	·	110.0	·
Cc1ccc(-c2csc(-c3nnn(-c4cccc(Cl)c4)c3N)n2)cc1	15.9	100.0	20.2
CCCCn1c(=O)c2ccccc2n2c(SCC(=O)N3CCN(c4ccccc4)CC3)nnc12	-18.9	104.0	5.5
O=C(Oc1cc(Cl)cc(Cl)c1)C12CC3CC(CC(C3)C1)C2	-8.7	108.0	-8.0
Cc1ccc(NC2OC(CO)C(O)C2O)cc1C (stereo not given)	-61.7	127.0	·
CSc1ccc(C2CC(=O)N3CN(C)CSC3=C2C#N)cc1 (stereo not given)	-22.3	99.0	92.3*
COc1cc(C2CC(=O)N3CN(Cc4ccccc4)CSC3=C2C#N)cc(Br)c1O (stereo not given)	-12.8	101.0	53.0
O=C(Nc1cccc2ccccc12)OCC(F)(F)F	-16.9	100.0	-63.3
CCOC(CNCc1ccco1)OCC	-20.7	105.0	-8.3
CCN(C(=O)Cn1c(=O)oc2cc(Cl)ccc21)c1cccc(C(F)(F)F)c1	·	82.0*	·
COc1ccc2c(c1)Cc1sc(NC(=O)c3cccc(C)c3)nc1-2	·	56.0*	·
CCn1c(SCCc2ccccc2)nnc1-c1nnc(SCCc2ccccc2)n1CC	-8.9	101.0	8.8
CCCn1c(O)c(N=NC(=S)Nc2cccc(OC)c2)c2ccccc21	-18.4	100.0	-14.6
COc1ccc(N2CC(C(N)=O)CC2=O)cc1 (stereo not given)	-19.2	102.0	·
COc1ccc(-c2cc3nc(C)c(CCC(=O)NC(C)c4cccs4)c(C)n3n2)c(OC)c1 (stereo not given)	-9.9	101.0	-15.9
COc1ccc(OCC(=O)NCCO)cc1	34.6*	102.0	13.6
Cn1c(SCC(=O)O)nc2ccccc21	36.5*	102.0	5.6
CC(Sc1nnnn1C)c1ccccc1Cl (stereo not given)	-5.8	101.0	-3.8
O=c1[nH]c(-c2ccco2)nc2sc3c(c12)CCCC3	·	103.0	i
c1ccc2[nH]c(NCCCN3CCOCC3)nc2c1	-31.4	101.0	-4.7
C=CCNCC(=O)NC12CC3CC(CC(C3)C1)C2	-1.7	97.0	4.0
CC(C)C(NC(=O)Nc1ccc(Cl)cc1)C(C)C	-13.2	100.0	-6.6
SMILES	Mtb MenB inh	Polio RdRp inh	Mtb MbtI inh
Nn1c(SCCOc2ccccc2)nnc1-c1ccccc1	-29.6	79.0*	34.2
CN(C)c1ccc(N/C=C(\C#N)c2nc3ccccc3[nH]2)cc1	-57.8	103.0	-2.8
CCCCn1c(=S)[nH]c2ccccc21	-12.4	102.0	11.9
CC(c1ccccc1)n1c(=S)[nH]c2ccccc21 (stereo not given)	-13.3	103.0	89.1*
CC1=C(C)C(=O)C(N2CCOCC2)=CC1=O	-27.8	95.0	0.0
Cc1c(C#N)c2ccccc2n1CC(N)=O	-0.1	104.0	·
CCOC(=O)C1CCCN(C(=O)CSc2ccccc2Cl)C1 (stereo not given)	·	100.0	20.2
O=C(CSc1nc2ccccc2c(=O)[nH]1)c1ccc(-c2ccccc2)cc1	0.1	104.0	0.9
CCCCCCSc1ncc(C#N)c(N)n1	-7.8	101.0	193.3
CC(=O)Nc1ccc2c(COC(=O)Cc3ccc4c(c3)OCCO4)cc(=O)oc2c1	-5.3	100.0	20.2
CCCc1nc2ccccc2c(N)c1CC	12.9	101.0	-174.4
CC(C)(Oc1ccccc1OC(=O)c1ccccc1)C(=O)CBr	·	102.0	61.5*
CCCCC(CC)CN=C(N)NC(N)=NCCCCCCN=C(N)NC(N)=NCC(CC)CCCC (stereo not given)	-3.6	98.0	54.9*!
CC1(C)C2CC=C(C3N=C(N)Nc4nc5ccccc5n43)C1C2 (stereo not given)	-12.3	99.0	0.2
CC(=O)NC1CCC(C(=O)O)(c2ccccc2)C1 (stereo not given)	3.8	101.0	·
